# The source made the active and inactive calls.
# Key:
# [1] = compound effects on lung adenocarcinoma cell viability – A549, calcein-AM fluorescence, 48 h, basal, profiling panel (AID 1162); conditions: higher = more signal
# [2] = compound effects on differentiated 3T3-L1 adipocyte viability – cell-based, 3T3-L1 adipocytes, calcein-AM fluorescence, 48 h, basal, profiling panel (AID 1163); conditions: 3T3-L1 adipocytes viability, higher = more signal
# [3] = compound effects on hepatocellular carcinoma cell viability – HepG2, calcein-AM fluorescence, 48 h, basal, profiling panel (AID 1164); conditions: higher = more signal
# [4] = compound effects on multiple myeloma cell viability – MM1S, calcein-AM fluorescence, 48 h, basal, profiling panel (AID 1165); conditions: higher = more signal
# [5] = calcein-AM signal in unstimulated myeloma cells – cell-based, calcein-AM fluorescence, 48 h, PK04 Diversity Set, profiling panel (AID 1166); conditions: RPMI8226 myeloma viability, higher = more signal;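 note: cells grown under basal conditions without added stimulus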
# [6] = JC-1 mitochondrial signal, unstimulated HepG2 cells – cell-based, JC-1 fluorescence, 24 h, 100 nL compound, profiling panel (AID 1167); conditions: HepG2 mitochondrial potential, higher = more signal
# [7] = JC-1 mitochondrial signal, unstimulated adipocytes – cell-based, JC-1 fluorescence, 3T3-L1 adipocytes, 24 h, 100 nL compound, profiling panel (AID 1168); conditions: JC-1 mitochondrial fluorescence, higher = more signal, called active from +8 up or from −8 down
# [8] = JC-1 mitochondrial signal, unstimulated myeloma cells – cell-based, JC-1 fluorescence, RPMI8226, 24 h, 100 nL compound, profiling panel (AID 1169); conditions: JC-1 mitochondrial potential fluorescence, higher = more signal
# [9] = JC-1 mitochondrial signal, unstimulated MM1S myeloma – cell-based, JC-1 fluorescence, 24 h, 100 nL compound, profiling panel (AID 1170); conditions: MM1S mitochondrial potential, higher = more signal
# [10] = resazurin metabolic signal in A549 cells – cell-based, resazurin fluorescence, 24 h, PK04 Diversity Set, profiling panel (AID 1171); conditions: A549 viability, higher = more signal, called active from +8 up or from −8 down
# Note: test concentration not given here.
SMILES,z-score [1],z-score [2],z-score [3],z-score [4],z-score [5],z-score [6],z-score [7],z-score [8],z-score [9],z-score [10]
CN(C)CCCCCCNC(=O)[C@@H]1C[C@@H]2C(=O)N[C@@H](CCCC[N+](C)(C)C)C(=O)N2[C@@H]1c1cccc(OCCO)c1,-0.188,-0.015,0.413,0.232,0.799,1.37,-0.225 (inactive),-0.567,0.0992,-0.646 (inactive)
COc1cccc(C)c1NC(=O)O[C@H]1[C@H](OC(=O)Nc2ccccc2)[C@@H](OC(=O)Nc2ccccc2)[C@@H](OC)O[C@@H]1CO,-1.86,0.861,-1.9,-2.59,-3.26,-0.702,1.17 (inactive),-1.05,0.0418,-3.49 (inactive)
COc1cccc(C)c1NC(=O)O[C@H]1[C@H](OC(=O)Nc2ccc3c(c2)OCO3)[C@H](OC(=O)Nc2ccc3c(c2)OCO3)[C@@H](OC)O[C@@H]1CO,-0.934,0.372,-0.997,-1.62,-1.82,-0.514,0.308 (inactive),-0.136,-0.724,-0.654 (inactive)
COc1ccc([Si](C)(C)[C@H]2[C@H](CC(=O)N3CCC[C@H]3CO)O[C@@]3(C(=O)N(C)c4c(Br)cc(C)cc43)[C@@H]2C)cc1,0.709,-0.333,-0.232,0.0328,-0.63,0.604,0.123 (inactive),-0.126,-0.468,0.809 (inactive)
CN(C)CCCC[C@@H]1NC(=O)[C@H]2C[C@@H](C(=O)NCCCCCCNC(=O)CS)[C@@H](c3cccc(OCCO)c3)N2C1=O,-0.234,-0.288,-0.384,-0.315,-0.357,-1.27,-0.0363 (inactive),0.503,-0.177,0.0246 (inactive)
COC(=O)Cn1c(C(=O)N(C)C)cc2c1C[C@H]1CN(C(=O)c3ccccc3)[C@@](Cc3ccccc3)(C(=O)OC)[C@@H]21,-0.314,0.275,-0.479,0.0914,-0.512,-1.11,-0.327 (inactive),-0.146,-1.11,0.374 (inactive)
O=C1OCC=C[C@H]2OC34C=CCN(Cn5nnc6ccccc65)C(=O)[C@H]3N(CCO)C(=O)[C@@H]4[C@@H]12 (stereo not given in full),0.0757,-0.529,0.344,0.897,0.209,-1.15,0.765 (inactive),-0.462,-0.187,-0.822 (inactive)
COCCOC(=O)N1C(=O)[C@@]2(c3cc(C#CCNC(N)=O)ccc31)[C@H](C(=O)N1CCN(c3ncccn3)CC1)[C@H]1C(=O)O[C@H](c3ccccc3)[C@H](c3ccccc3)N1[C@@H]2c1ccc(O)cc1,0.722,-0.118,0.568,0.445,1.17,0.866,-0.709 (inactive),-0.0604,-0.564,-0.824 (inactive)
C=C[C@@H](CO)NS(=O)(=O)c1ccc(Br)cc1,2.03,0.935,2.23,0.855,1.05,0.631,0.369 (inactive),0.133,0.993,2.35 (inactive)
COCCOC(=O)N1C(=O)[C@@]2(c3cc(C#CCNC(N)=O)ccc31)[C@H](C(=O)Nc1nc3ccccc3s1)[C@H]1C(=O)O[C@H](c3ccccc3)[C@H](c3ccccc3)N1[C@@H]2c1ccc(O)cc1,-0.277,-0.133,-0.287,-1.19,0.258,-3.96,-2.98 (inactive),-0.776,-1.14,0.14 (inactive)
COCCOC(=O)N1C(=O)[C@@]2(c3cc(C#CCCO)ccc31)[C@H](c1ccc(O)cc1)N1[C@H](c3ccccc3)[C@H](c3ccccc3)OC(=O)[C@H]1[C@@H]2C(=O)NC[C@H](O)c1ccccc1,1.7,0.617,1.2,0.0034,-0.409,-0.424,-1.55 (inactive),-0.429,-0.841,0.908 (inactive)
COc1ccc([Si](C)(C)[C@H]2[C@H](CCO)O[C@@]3(C(=O)N(Cc4ccccc4)c4ccc(NC(=O)[C@H](C)O)cc43)[C@@H]2C)cc1,-1.88,-1.49,-4.52,-2.62,-4.31,-2.86,0.364 (inactive),-0.961,-2.39,-3.18 (inactive)
C=CCC(OC(C)=O)[C@@H]1[C@@H](N(Cc2ccc(-c3ccccc3)cc2)C(=O)Cc2ccc(OC)cc2)c2cc(OCCCO)ccc2N1C(=O)Cc1ccc(OC)cc1 (stereo not given in full),0.0816,0.9,-0.103,0.11,-0.203,2.58,-0.454 (inactive),-0.0751,0.504,0.117 (inactive)
COCCOC(=O)N1C(=O)[C@@]2(c3cc(C#CCCO)ccc31)[C@H](C(=O)N1CCN(c3ncccn3)CC1)[C@H]1C(=O)O[C@H](c3ccccc3)[C@H](c3ccccc3)N1[C@@H]2c1ccc(OCCO)cc1,0.451,0.474,-0.442,-1.07,0.863,-1.02,0.0633 (inactive),-0.185,-1.02,0.427 (inactive)
CC(C)c1ccc(NN2C(C(O)C3=C[C@H]4C[C@@H](C3)C4(C)C)C=CC3C(=O)N(c4ccccc4)C(=O)C32)cc1 (stereo not given in full),0.0464,-0.395,0.165,-1.16,-1.04,-2.56,-0.401 (inactive),-0.366,0.758,-0.186 (inactive)
